G9a block: blocks human histone lysine methyltransferase G9a. G9a H3K9 monomethylation, AlphaScreen, 2 h. AID 504332. actives 8.8% (n = 350,000). Potency, µM (doses to about 102 µM), without a hit: at the top dose activity, negative = inhibition, most hits filed as inhibitors; also: % is scaled to controls: 0 for no effect and ±100 for the full control effect; nearly all actives have a fitted effect of over 75% in size
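Methyltransferase reactions run at room temperature for 2 h (20 nM enzyme, 500 nM biotin-H3K9 peptide, 20 uM SAM) after a 15 min compound preincubation; product detected by AlphaScreen beads and anti-H3K9me1 antibody.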
HP1b chromo inh: blocks HP1-beta chromodomain binding to methylated histone tails. P83916. AlphaScreen HP1-beta / biotin-H3K9me3 peptide binding. actives 0.56% (n = 390,000). Potency, µM (series often up to 114 µM), for the others: at the top dose activity change, negative = inhibition, hits mostly inhibitors. AID 540317; also: nearly all actives have a fitted effect of over 70% in size
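HP1-beta protein (50 nM final) preincubated 30 min at room temperature with biotinylated H3(1-18)K9me3 peptide (50 nM) in PBS pH 7.4, 0.01% Tween-20, then compound added for 30 min. AlphaScreen streptavidin donor/nickel chelate acceptor beads (10 ug/mL final), 30 min dark, luminescence read.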
JMJD2A Tudor: inhibitors of human JMJD2A Tudor domain. O75164. AlphaScreen JMJD2A-Tudor / H3K4me3 peptide binding. Potency, µM (titrated, usually from 114 µM), for the others: at the top dose activity change, negative = inhibition, usual class: inhibitors. actives 4.4% (n = 390,000). AID 504339; also: % is scaled to controls: 0 for no effect and ±100 for the full control effect; nearly all actives have a fitted effect of over 50% in size
BAZ2B inh: blocks human BAZ2B. actives 4.4% (n = 360,000). Potency, µM (titrated, usually from 114 µM), for inactives: at the top dose activity change, negative = inhibition, usual class: inhibitors. AlphaScreen BAZ2B-H3K14Ac peptide displacement. AID 504333. Q9UIF8; also: % is scaled to controls: 0 for no effect and ±100 for the full control effect; nearly all actives have a fitted effect of over 60% in size
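BAZ2B 50 nM plus b-H3(5-23)K14Ac 50 nM, PBS pH 7.4/0.01% Tween-20, 30 min RT; compound added (max 110 uM), 30 min RT; streptavidin donor/Ni-chelate acceptor beads 10 ug/mL final, 20 min dark; AlphaScreen read.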
Sfp inh: blocks B. subtilis Sfp PPTase activity. Q9F4F7. actives 3.5% (n = 310,000). Potency, µM, without a hit: largest response in the series, negative = inhibition, most hits filed as inhibitors. Biochemical Sfp PPTase activity, qHTS. AID 1490;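 also: the enzyme is Sfp with the accession as filed and its product quenches rhodamine fluorescence; 0% = enzyme reaction without inhibitor and -100% = no enzyme wells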
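Sfp 15 nM + cpd, 15 min RT; start w/ rhodamine-CoA 5 uM, BHQ-2-YbbR 12.5 uM (final); 50 mM Hepes pH 7.6, 10 mM MgCl2, 0.01% NP-40, 0.01% BSA; read 525/598 nm at 0 and 30 min.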
PLK1 PBD block: blocks phosphopeptide binding to human PLK1 polo-box domain. P53350. Plk1 PBD binding of FITC phosphopeptide, fluorescence polarization. Potency, µM, for inactives: max response, negative = inhibition, actives largely listed as inhibitors. actives 2.8% (n = 360,000). AID 720504; also: series mostly up to about 57 µM; % is scaled to controls: 0 for no effect and ±100 for the full control effect; nearly all actives have a fitted effect of over 65% in size
* hit, by the source's call; ? = inconclusive; nt = no result shown; ! = a repeat was not active; [ ] = dose if it differs, or a comment. Compounds with a hit are over-represented: about 12% of the library has one in this group of screens. Calls follow the shape of the dose curve; as a rule, active = well fitted curve in the direction sought with a large enough effect; inconclusive = small, poorly fitted or top-dose-only effect, or another doubt; inactive = no such curve, though single readings can be large; an effect the other way counts as inactive or inconclusive. Potency is read from the fitted curve at half-maximal effect.

SMILES	G9a block	HP1b chromo inh	JMJD2A Tudor	BAZ2B inh	Sfp inh	PLK1 PBD block
CC(Oc1ccc(F)cc1)C(=O)Nc1nc(-c2ccc(F)cc2)ns1 (stereo not given)	32.9%[59 µM]	52.7%	-0.6%	24.5%	nt	nt
CCN(CC)S(=O)(=O)c1cccc(C(=O)/C=C2/N(C)c3ccccc3C2(C)C)c1	99.1%[59 µM]	155.3%	87.5%	46.4%	9.0%	-2.4%
CCCCOC(=O)c1ccc(Nc2nc3ccc(C)cc3n3cnnc23)cc1	1.7%[59 µM]	35.3%	-3.6%	0.2%	nt	nt
NS(=O)(=O)c1ccc(NC(=O)c2ccc(S(=O)(=O)N3CCc4ccccc43)cc2)cc1	31.6µM*	28.0%	-25.5%	-14.4%	6.4%	1.7%
CCc1c2c(nc3ccc(OC)cc13)OC(CC)C2 (stereo not given)	nt	nt	nt	nt	15.4%	nt
COc1ccccc1CNC(=O)/C=C/c1ccc(Br)o1	28.2µM*	24.9%	-16.1%	?	10µM*	-14.1%
O=C(NNS(=O)(=O)c1ccccc1[N+](=O)[O-])c1cc2ccccc2cc1O	1.58µM*	2.9%	-34.9%	?	-18.9%	-10.4%
CC(=O)c1sc(NC(=O)c2ccc(Br)o2)nc1C	2.2%	34.6%	7.1%	?	5.0%	3.9%
O=C(CSc1nc(-c2ccccc2)nn1C(=O)c1ccccc1)Nc1cccc([N+](=O)[O-])c1	nt	-1.0%	?	56.2µM*	-0.1%	?
O=C(Nc1ccnn1C1CCN(C2CCCCC2)CC1)c1cccc(F)c1	nt	36.8%	25.1µM*	10.3%	10.3%	-18.2%
CCc1nc2ccccc2n1CC(=O)N1CCN(Cc2ccccc2)CC1	-3.1%	0.7%	-12.0%[11.4 µM]	-18.4%	6.6%	21.2µM*
Cc1cc(OCCCCn2ccnc2)cc(C)c1Cl	8.91µM*	-0.3%	?	?	-8.0%	-16.4%
CC(CNC(=O)Cn1c(-c2cccs2)cc2cc(Cl)ccc21)c1ccccc1 (stereo not given)	-1.8%[59 µM]	21.6%	-8.9%	2.5%	nt	nt
Nc1cc(=O)[nH]c(SCC(=O)c2ccc(F)cc2)n1	-10.3%	36.6%	-16.4%	-1.0%	12.2%	-11.3%
O=C(O)CN1C(=O)/C(=C\c2cccc(OC(=O)c3ccco3)c2)SC1=S	1.0%	-6.4%	-23.8%	-9.3%	-9.4%	-20.7%
O=c1[nH]c2c(s1)C(c1ccc(O)cc1)C1C3CCC(C3)C1S2 (stereo not given)	?	-20.4%	-34.8%	?	50.1µM*	?
COc1ccccc1NC(=O)Cc1nnc(SCC(=O)c2ccc(F)cc2)n1C	21.8%	14.1%	-4.3%	-7.2%	16.6%	0.1%
CC1CCN(C(=O)c2ccc3c(c2)OCO3)CC1	?	30.5%	-12.8%	25.3%	9.9%	-15.6%
CCN(C(=O)c1coc(=O)c(Br)c1)c1ccc2c(c1)OCO2	20µM*	-26.0%	50.1µM*	50.1µM*	44.7µM*	-19.0%
COC(=O)c1cccc(NC(=O)CSc2nc(=O)cc(N)n2-c2ccccc2)c1	?	-11.3%	-22.3%	56.2µM*	10.9%	-6.2%
O=C(Cc1cccs1)NC1C(=O)N2C(C(=O)[O-])=C(C[n+]3ccccc3)CSC12 (stereo not given)	-43.0%[2.33 µM]	nt	nt	nt	?	nt
CC(=O)N1CCOc2cc(S(=O)(=O)NCc3ccc(C)cc3)c(Cl)cc21	5.2%[59 µM]	6.8%	-21.4%	-1.9%	nt	nt
O=C(CNC(=O)c1nc[nH]c1C(=O)NCC(=O)OCc1ccccc1)OCc1ccccc1	nt	30.1%	?	?	17.1%	-14.1%
CC(C1OC(C)(C)C(O)C1O)C1CC[C@@]2(C)C3=CCC4C(C)(C)C(=O)CC[C@]4(C)C3CC[C@@]12C (stereo not given in full)	-30.8%[2.33 µM]	nt	nt	nt	5.5%	nt
CCCCN(C(=O)c1ccccc1Br)C(c1ccc(OC)cc1)c1nc2ccccc2[nH]1 (stereo not given)	nt	nt	nt	nt	nt	-1.9%
SMILES	G9a block	HP1b chromo inh	JMJD2A Tudor	BAZ2B inh	Sfp inh	PLK1 PBD block
Cc1nn(C)cc1C(=O)Nc1ccc2c(c1)OCCO2	31.6µM*	-5.0%	-10.3%	3.4%	50.1µM*	-25.9%
COc1ccc2c(c1)C(=O)N(Cc1ccccc1)C(=O)C2(C)C	32.9%[59 µM]	55.7%	76.7%	52.5%	3.8%	-10.3%
CC1=CS(=O)(=O)CC1Sc1nc(C)n[nH]1 (stereo not given)	50.1µM*	30.9%	-8.5%	?	18.3%	-11.1%
CCc1c(C)nc(SCc2nc(-c3ccccc3)no2)[nH]c1=O	-2.5%[59 µM]	52.5%[57 µM]	-3.6%	-1.8%	nt	nt
CN(C)c1ccc(/C=C2\N=C(C(C)(C)C)OC2=O)cc1	44.7µM*	31.7%	1.2%	?	7.5%	?
Cc1cc(C)c2c(=O)n(CC(=O)Nc3ccc(Cl)cc3)sc2n1	0.0891µM*	7.94µM*	1.12µM*	39.8µM*	3.55µM*	1.34µM*
O=C1NN(c2ccc(Cl)c(Cl)c2)C(=O)/C1=C/c1cccc(OC(=O)c2cccs2)c1	?	nt	nt	50.1µM*	?	nt
Cc1ccc(C(=O)CSc2nnc(-c3ccco3)n2C)cc1	nt	-16.6%	8.91µM*	-13.6%	18.4%	5.97µM*
CN(C)/C=N/C(=S)Nc1ccc(Cl)cc1	-4.6%	4.7%	-23.5%	-24.7%	-11.8%	-9.5%
COc1ccc(/C=N/NC(=O)/C(=C/c2ccccc2)CCO)cc1	36.8%[59 µM]	1.1%	79.4µM*	-1.2%	2.7%	26.7µM*
CCC(=O)/C=C1\Sc2ccc(OC)cc2N1CC	50.1µM*	26.5%	-14.9%	2.4%	50.1µM*	?
C#CCSc1nccc(-c2nn(-c3ccc(C)cc3)ccc2=O)n1	-38.1%[12.7 µM]	?	79.4µM*	-2.2%	79.4µM*	26.7µM*
Cc1cccc(N2CCN(C(=O)c3c(C)oc4nc(C)nc(N5CCCC5)c34)CC2C)c1 (stereo not given)	?	14.3%	-26.5%	-7.8%[57.1 µM]	nt	nt
COCCSc1nnc(NS(=O)(=O)c2ccccc2)s1	28.2µM*	26.0%	-6.2%	?	-22.7%	?
CCOc1ccccc1OCCCC(=O)N(CC)CC(=O)Nc1ccc(NC(C)=O)cc1	50.1µM*	13.5%	-9.7%	8.5%	nt	0.9%
Cc1ccc2nc(N(CCN3CCOCC3)C(=O)CCS(=O)(=O)c3ccccc3)sc2c1	8.8%[0.501 µM]	26.3%	-29.5%	3.7%	nt	-5.7%
CC(=O)c1sc(Nc2ccccc2)nc1C	nt	nt	nt	nt	nt	1.5%
Cc1cccc(OCC(=O)Nc2ccncc2)c1C	nt	19.7%	-12.4%	1.7%	4.7%	-3.6%
